The list is not random: actives were taken first. Their share in the collection is about 5.7%.
DAX1 inh-1: DAX1 (NR0B1) inhibitors on StAR promoter, primary screen, cell-based, luminescence, SF-1 (NR5A1), full-length DAX-1 | HEK293T StAR-luciferase reporter, SF-1/DAX-1 repression relief | inhibition, % at 6.8 µM | 1.1% of 370,000 active | AID 652010, 2013;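 active = inhibition above the mean over all tested compounds plus 3 SD, cut at about 3.6% in these data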;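 note: higher inhibition means more luminescence from relief of DAX-1 repression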
AHR act: AHR activators, primary screen, cell-based, luminescence, luciferase reporter, human. activation, % at 5 µM. 2.5% of 320,000 active. AHR-responsive luciferase reporter cells. Aryl hydrocarbon receptor (Homo sapiens), P35869; in the data active = activation above about 47%
Target sequence (P35869 whole entry, looked up): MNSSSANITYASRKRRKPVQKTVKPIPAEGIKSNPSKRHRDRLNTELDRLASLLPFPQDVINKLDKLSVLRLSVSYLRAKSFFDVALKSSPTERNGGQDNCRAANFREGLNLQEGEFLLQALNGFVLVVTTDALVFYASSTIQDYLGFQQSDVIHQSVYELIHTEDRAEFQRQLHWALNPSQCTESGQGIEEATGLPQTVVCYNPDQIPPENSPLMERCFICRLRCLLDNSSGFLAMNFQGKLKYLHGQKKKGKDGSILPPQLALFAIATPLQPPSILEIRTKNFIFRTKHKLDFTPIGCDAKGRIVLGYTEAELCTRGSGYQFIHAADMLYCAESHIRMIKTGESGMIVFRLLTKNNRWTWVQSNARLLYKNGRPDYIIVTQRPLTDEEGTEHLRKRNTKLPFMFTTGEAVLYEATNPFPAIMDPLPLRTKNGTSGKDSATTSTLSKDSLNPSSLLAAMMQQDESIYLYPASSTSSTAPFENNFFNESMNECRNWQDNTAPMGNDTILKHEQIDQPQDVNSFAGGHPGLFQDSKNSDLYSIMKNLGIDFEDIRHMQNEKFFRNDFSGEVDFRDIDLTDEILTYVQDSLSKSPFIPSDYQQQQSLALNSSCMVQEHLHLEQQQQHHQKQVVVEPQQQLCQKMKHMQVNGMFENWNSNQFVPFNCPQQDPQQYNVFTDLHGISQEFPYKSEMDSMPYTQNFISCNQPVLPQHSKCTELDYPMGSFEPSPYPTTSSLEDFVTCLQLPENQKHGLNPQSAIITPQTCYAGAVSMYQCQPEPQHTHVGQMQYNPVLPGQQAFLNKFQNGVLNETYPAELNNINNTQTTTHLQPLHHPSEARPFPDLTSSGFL
ssDAF12 agonist: S. stercoralis DAF-12 nuclear receptor activators, primary screen, cell-based, luminescence, HEK293, GRIP1 co-expression, lit1-tk-luc; HEK293 ssDAF-12/GRIP1 lit1-tk-luc reporter; % of 3 µM dafachronic acid response; activation, % at 6.8 µM; 1% of 370,000 active;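 active = activation above the mean over all tested compounds plus 3 SD, cut at about 0.9% in these data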
hgDAF-12 ag: H. glycines DAF-12 receptor agonists, primary screen, cell-based, luminescence, HEK293, GAL4 fusion, UAS-luciferase; 1.8% of 370,000 active; Nuclear hormone receptor DAF-12 (Heterodera glycines), GAL4 fusion; HEK293 GAL4-hgDAF12 UAS-luciferase reporter, agonist luminescence; normalized to butyrate control; activation, % at 6.8 µM;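 active = activation above a cutoff set at the mean of all screened compounds plus 3 SD, cut at about 10% in these data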
hcDAF-12 act: H. contortus DAF-12 nuclear receptor activators, primary screen, cell-based, luminescence, HEK293, lit1-tk-luc reporter | HEK293 hcDAF-12 lit1-tk-luc reporter; 0% DMSO, 100% Δ7-dafachronic acid | activation, % at 6.8 µM | 1.4% of 370,000 active;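 active = activation above the mean of all tested compounds plus 3 SD, cut at about 5.5% in these data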
DAX1 inh-2: DAX1 (NR0B1) inhibitors, primary screen, cell-based, HEK293, Gal4-DAX1, luciferase luminescence. Nuclear receptor subfamily 0 group B member 1 (Homo sapiens), P51843. HEK293 Gal4-DAX1 luciferase reporter. inhibition, % at 6.75 µM. 0.99% of 340,000 active;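 active = inhibition above the mean over all tested compounds plus 3 SD, cut at about 4.2% in these data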;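 note: inhibition shows as a rise in luminescence from relieved DAX1 repression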
LXRb hcDAF ctr: LXR agonists, Gal4 luciferase reporter, confirmation, counter-screen for hcDAF-12 agonist project, cell-based, luminescence, HEK293, H. contortus campaign. activation, % at 6.8 µM. HEK293 Gal4-LXR tk-luc reporter, 24 h; normalized: DMSO 0%, positive control 100%. 3,400 tested, under 10 active. shares compounds with hcDAF-12 act. AID 743027, 2013;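 active = mean percent activation of the reporter above a cutoff set as the average over tested compounds plus their standard deviation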
hcDAF12 conf: H. contortus DAF-12 receptor agonists, confirmation, cell-based, luminescence, HEK293, lit1-tk-luc, triplicate; HEK293 hcDAF-12 lit1-tk-luc reporter; % of Δ7-dafachronic acid response; shares compounds with hcDAF-12 act; 61% of 3,400 active; activation, % at 6.8 µM;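 active = mean activation across triplicate tests above the threshold derived from the earlier primary screen, cut at about 5.5% in these data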
Large screens that a line does not name were inactive (follow-up assays come after a bar, where shown).

CCN(C(=O)c1cc(S(=O)(=O)N2CCCCC2)c[nH]1)c1ccc(OC)cc1	none
Cc1ccc(-c2nc3cc(Cl)ccc3o2)cc1	ssDAF12 agonist 0.9, hcDAF-12 act 8.2 | LXRb hcDAF ctr inactive | hcDAF12 conf 16.1
CCCCN(CC)CCNC(=O)c1cc2c(-c3ccc(Cl)cc3)nn(C)c2s1	ssDAF12 agonist 1.3, hcDAF-12 act 10.3 | LXRb hcDAF ctr inactive | hcDAF12 conf 10.8
Cc1cc2cc(OCc3ccccc3)ccc2n1C	hcDAF-12 act 6.7 | LXRb hcDAF ctr inactive | hcDAF12 conf inactive
CCCS(=O)(=O)N1CCN(Cc2c[nH]c3ccccc23)CC1	ssDAF12 agonist 1.4, hcDAF-12 act 7.2 | LXRb hcDAF ctr inactive | hcDAF12 conf inactive
O=C(N/N=C\c1c[nH]c2ccccc12)c1ccc(O)cc1	ssDAF12 agonist 1.4, hcDAF-12 act 9.7 (no result: AHR act) | LXRb hcDAF ctr inactive | hcDAF12 conf inactive
O=C(NC(=S)Nc1nc2c(ccc3ccccc32)s1)c1cccs1	AHR act 67.4, hcDAF-12 act 9.0 | LXRb hcDAF ctr inactive | hcDAF12 conf 5.9
O=C(NNc1nc2ccccc2s1)Nc1ccccc1	AHR act 59, hcDAF-12 act 7.2 | LXRb hcDAF ctr inactive | hcDAF12 conf inactive
CC(C)(C)OC(=O)N/N=C/c1c[nH]c2ccccc12	ssDAF12 agonist 1.4, hgDAF-12 ag 12, hcDAF-12 act 11 | LXRb hcDAF ctr inactive | hcDAF12 conf 6.6
Cc1ccc(C2C(N)C(=O)N2c2ccc(C)cc2)cc1 (stereo not drawn)	none
N#Cc1ccsc1NC(=O)COC(=O)c1cc2ccccc2cc1O	ssDAF12 agonist 1.1, hcDAF-12 act 9.3 | LXRb hcDAF ctr inactive | hcDAF12 conf 10
O=C(N/N=C/c1c[nH]c2ccccc12)C1CC1c1ccccc1 (stereo not drawn)	hcDAF-12 act 9.2 | LXRb hcDAF ctr inactive | hcDAF12 conf inactive
CC(=O)Nc1nc(-c2ccc(Cl)cc2)nc(C)c1C(C)=O	AHR act 73, ssDAF12 agonist 4.1, hcDAF-12 act 6.6 | LXRb hcDAF ctr inactive | hcDAF12 conf inactive
Cc1c(C(=O)Nc2cccnc2Cl)oc2ccccc12	hcDAF-12 act 6.7 | LXRb hcDAF ctr inactive | hcDAF12 conf 6.8
CC(=O)N1CCN2C(=O)C1CCCC(=O)c1cc(C(C)C)ccc12 (stereo not drawn)	none
Nc1c(C(=O)Nc2ccccc2)sc2nc3c(c(-c4ccco4)c12)CCC3	none
CC1CCN(C(=O)c2[nH]cnc2C(=O)Nc2nccs2)CC1	none
C=C1CSc2nc(=O)c3c4c(sc3n21)CCC4	none
CCOC(=O)Cc1csc(NC(=O)CCCC(=O)O)n1	none (no result: DAX1 inh-2)
CC1=CN2C(=NC(=O)CC2(C)C(=O)N(CC(=O)NC2CCCC2)Cc2ccc(Cl)cc2)C=C1 (stereo not drawn)	none
CCOc1ccc(CCNC(=O)C2CCCN(c3ncnc4c3nc3n4CCCCC3)C2)cc1 (stereo not drawn)	none
Cn1c(=O)c2c(SCC(=O)NCCc3ccccc3)nc(C3CC3)nc2n(C)c1=O	none (no result: DAX1 inh-1, ssDAF12 agonist, hgDAF-12 ag, hcDAF-12 act, DAX1 inh-2)
O=C(NN1CCN(Cc2ccccc2)CC1)c1ccc(N2CCOCC2)c([N+](=O)[O-])c1	none
Cc1ccc(OCC(O)CN2CCOCC2)cc1 (stereo not drawn)	none

Screens as filed in PubChem BioAssay.
